Source: PubChem
YjeE inh = YjeE (TsaE) inhibition, E. coli | purified YjeE enzyme, qHTS inhibition assay | Potency, µM | 0.05% of 71,000 active | AID 605
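Purified YjeE (10 uM) with BODIPY Texas Red-labeled ADP probe (2 uM); compounds pin-transferred, 15 min at room temperature. Binding inhibition read as decreased fluorescence polarization; ADP titration as control.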
Casp7 inh = caspase-7 (human) inhibition, allosteric or competitive; Potency, µM (titrated, usually from 57.5 µM), hits mostly inhibitors; P55210; AID 889; recombinant caspase-7, Ac-DEVD-AFC fluorescence rate; 0.02% of 75,000 active; active = well fitted inhibition curve with a large enough effect in the main read-out, with a control signal flat, not every such curve was filed as active; inconclusive = small, poorly fitted or top-dose-only effect, or a change in a side signal
BRCT inh green = inhibitors of human BRCA1 BRCT-phosphoprotein interaction (green fluorophore); P38398; BRCA1 BRCT-phosphopeptide binding, green fluorescence polarization; Potency, µM (doses to about 76.9 µM), most hits filed as inhibitors; 0.05% of 75,000 active
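Compounds were incubated for 12 min at room temperature with a complex of 100 nM fluorescein-tagged pBACH1 decapeptide and 250 nM His-tagged BRCT protein. Buffer was phosphate pH 7.3 with EDTA, DTT and Tween 20. Disruption of binding lowers the polarization signal.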
Casp1 inh = blocks human caspase-1 allosterically or competitively. Caspase-1 enzyme, Ac-WEHD-AFC fluorogenic rate. 0.03% of 75,000 active. Potency, µM (titrated, usually from 57.5 µM), usual class: inhibitors. P29466
BRCT PPI red = inhibitors of human BRCA1 BRCT-phosphoprotein interaction (red fluorophore). P38398. BRCT-phosphopeptide binding, red fluorescence polarization. Potency, µM (series often up to 76.9 µM), usual class: inhibitors. 0.03% of 75,000 active. AID 892
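Fluorescence polarization: 100 nM His-tagged BRCA1 BRCT with 100 nM TAMRA-labelled phospho-BACH1 decapeptide, phosphate buffer pH 7.3 with 150 mM NaCl, DTT, 0.01% Tween 20; 12 min RT. Binding inhibition seen as FP decrease.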
Pol III holo inh = blocks replication by bacterial DNA polymerase III holoenzyme | 0.25% of 71,000 active | Potency, µM (series often up to 57.1 µM) | reconstituted DNA polymerase III holoenzyme replication, biochemical
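Reconstituted *E. coli* holoenzyme (0.35 nM Pol III, 1 nM beta, 154 nM SSB, 2 nM primase) was preincubated with compound for 15 min at RT. Synthesis on 1.4 nM ssM13Gori ran 35 min, then was stopped with PicoGreen/EDTA and read as dsDNA fluorescence.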
Hits are given with their value; . = inactive; ? = inconclusive; / = no result given; [ ] = remark or other dose. The list is not random: actives were taken first. Their share in the collection is about 0.29%. Unless noted, calls come from the whole dose curve; as a rule, active = well fitted curve in the direction sought with a large enough effect; inconclusive = small, poorly fitted or top-dose-only effect, or another doubt; inactive = no such curve, though single readings can be large; an effect the other way counts as inactive or inconclusive.

SMILES	YjeE inh	Casp7 inh	BRCT inh green	Casp1 inh	BRCT PPI red	Pol III holo inh
O=[N+]([O-])c1cccc2c[nH]nc12	.	.	.	.	.	16µM
CC1=C(/C=C/C(C)=C/C=C/C(C)=C/C=O)C(C)(C)CCC1	.	.	.	.	.	.
COc1cccc2c1C(=N)c1c(O)c3c(c(O)c1C2=O)C[C@](O)(C(C)=O)C[C@@H]3O[C@H]1C[C@H](N)[C@@H](O)[C@H](C)O1	.	.[11.5 µM]	.[15.4 µM]	.[11.5 µM]	.[15.4 µM]	3.2µM
CCOc1ccc2c(ccc(/C=C\c3cc(C)c4cccnc4c3O)[n+]2C)c1	.	.[11.5 µM]	.[15.4 µM]	.[11.5 µM]	.[15.4 µM]	3.2µM
c1ccc(-c2csc(-c3nc4ccccc4[nH]3)n2)cc1	/	.	?	.	.	/
O=C1Nc2ccccc2C1=Nc1cccc2ncccc12	.	.[11.5 µM]	.[15.4 µM]	.[11.5 µM]	.[15.4 µM]	.[11.4 µM]
CC(=O)[C@@]1(O)Cc2c(O)c3c(c(O)c2[C@H](O[C@H]2C[C@H](N)[C@H](O)[C@H](C)O2)C1)C(=O)c1ccccc1C3=O	50µM	.	.	.	13µM	4µM
c1ccc2c(c1)CCC[C@H]2C1=NCCN1	.	.	.	.	.	.
C=CCN1CCc2c(cc(O)c(O)c2Cl)[C@H](c2ccccc2)C1	.	.	.	.	.	.
COc1c(O)cccc1O	/	.	.[3.08 µM]	.	.	/
OC[C@@H]1O[C@@H](n2cnc3c(N[C@@H]4C[C@@H]5CC[C@H]4C5)ncnc32)[C@@H](O)[C@H]1O	.	.	.	.	.	.
Nc1c(S(=O)(=O)O)cc(Nc2ccc(Nc3nc(Cl)nc(Nc4ccc(S(=O)(=O)O)cc4)n3)c(S(=O)(=O)O)c2)c2c1C(=O)c1ccccc1C2=O	50µM	.	?	.	.	40µM
Nc1nnc(-c2ccco2)s1	.	.	.	.	.	.
O=C=Nc1ccc(Cc2ccc(N=C=O)cc2)cc1	.	.	.	.	.	.
COc1[nH]c(/N=C/c2ccccc2)c(C#N)c1C#N	.	.	25µM	?	32µM	.
Cn1c(-c2nc(-c3ccccc3)cs2)nc2ccccc21	/	.	40µM	.	.	/
CN(C)[C@H]1C(=O)C(C(=O)NCN2CCCC2)=C(O)[C@]2(O)C(=O)C3=C(O)c4c(O)cccc4[C@](C)(O)[C@H]3C[C@H]12	.	.[11.5 µM]	.[15.4 µM]	.[11.5 µM]	.[15.4 µM]	3.2µM
COc1cccc2c1C(=O)c1c(O)c3c(c(O)c1C2=O)C[C@@](O)(C(=O)CO)C[C@@H]3O[C@H]1C[C@H](N)[C@H](O)[C@H](C)O1	/	.	.	.	10µM	/
CN1CCc2c(cc(O)c(O)c2Cl)[C@H](c2cccc(Cl)c2)C1	.	.	.	.	.	.
Oc1cc(O)cc(/C=C\c2ccc(O)c(O)c2)c1	.	.	.	?	.	.
COc1ccc(OC)c(N2C(=O)[C@@H]3C(c4ccccc4Cl)=NO[C@@H]3C2=O)c1	.	.	.	.	.	32µM
O=C(NCCCN1CCOCC1)c1ccc(Cc2nc3ccccc3[nH]2)cc1	/	.	.	.	.	/
COc1cccc2c1C(=O)c1c(O)c3c(c(O)c1C2=O)C[C@](O)(C(C)=O)C[C@H]3O[C@@H]1C[C@H](N)[C@H](O)[C@H](C)O1	.	.	.	.	?	2µM
Oc1cccc(O)c1O	.	.	.	.	.	7.9µM
CCOC(=O)c1sc(N)c(C(=O)Nc2ccc(C)cc2C)c1C	/	.	.	.	.	/
Nc1ncnc2oc(-c3ccco3)c(-c3ccco3)c12	100µM	?	.	.	?	10µM
CC(C)C[C@H](NC(=O)[C@@H](NC(=O)N[C@@H](Cc1ccccc1)C(=O)O)[C@H]1CCN=C(N)N1)C(=O)N[C@H](C=O)Cc1ccccc1	.	/	/	/	/	.
CN(C)c1ccc(O)c2c1C[C@@H]1C[C@H]3C(N(C)C)C(=O)C(C(N)=O)=C(O)[C@@]3(O)C(=O)C1=C2O (some centres undefined)	/	.	.[3.08 µM]	.	.	/
